Measurements taken from the supplement of paper PMC10681739.

How the values were obtained:
RUNX1 [1] = target: RUNX1 (UniProt Q01196); experiment: RUNX1 binding intensity (PBM fluorescence), RUNX1 alone (arbitrary fluorescence units); higher = stronger binding; conditions: RUNX1 concentration 2 nM; ETS1 concentration 0 nM
Experimental: (§1)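 Cooperative gcPBM on 36-bp genomic probes with neighbouring ETS1 and RUNX1 sites. Recombinant human RUNX1 (2 nM) was incubated alone or with ETS1 (25 nM) and detected with anti-RUNX1 antibody plus Alexa488 secondary. Values are medians over 4 replicate spots; the RUNX1+ETS1 data were normalised to the RUNX1-only data. The probes sit in constant array flanks that are not printed.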

RUNX1 [2] = target: RUNX1 (UniProt Q01196); experiment: RUNX1 binding intensity (PBM fluorescence) in presence of ETS1, normalised to RUNX1-only experiment (arbitrary fluorescence units); higher = stronger binding; conditions: RUNX1 concentration 2 nM; ETS1 concentration 25 nM
Experimental: as §1
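Throughout, for RUNX1 binding intensity (PBM fluorescence) in presence of ETS1, normalised to RUNX1-only experiment: Full-length recombinant human ETS1 or RUNX1 bound to double-stranded 36-bp genomic probes on microarrays, detected by protein-specific primary antibody and Alexa488 secondary, spot fluorescence as median of four replicate spots.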
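Throughout, for RUNX1 binding intensity (PBM fluorescence), RUNX1 alone: Full-length recombinant human RUNX1 bound to double-stranded 36-bp genomic probes on a high-density microarray, scored as Alexa488 fluorescence per spot via anti-RUNX1 antibody, median of four replicate spots.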

Sequence of RUNX1 (Q01196 whole entry): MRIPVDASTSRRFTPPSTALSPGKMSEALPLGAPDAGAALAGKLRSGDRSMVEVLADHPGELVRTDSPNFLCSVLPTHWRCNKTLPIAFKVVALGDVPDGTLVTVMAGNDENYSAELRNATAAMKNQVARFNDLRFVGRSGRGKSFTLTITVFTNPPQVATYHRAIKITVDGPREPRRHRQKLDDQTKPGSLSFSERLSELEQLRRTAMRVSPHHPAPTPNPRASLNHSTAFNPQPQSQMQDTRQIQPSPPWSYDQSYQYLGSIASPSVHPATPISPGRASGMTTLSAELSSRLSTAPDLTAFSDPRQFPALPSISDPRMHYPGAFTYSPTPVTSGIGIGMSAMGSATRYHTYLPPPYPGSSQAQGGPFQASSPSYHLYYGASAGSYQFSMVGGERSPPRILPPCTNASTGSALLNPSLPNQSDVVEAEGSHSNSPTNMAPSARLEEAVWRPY

Sequence	RUNX1 binding intensity (RUNX1 [1])	RUNX1 binding intensity (RUNX1 [2])
TTGTTCCACCCCCGCGGAAACCGCTGCTCGCTGGGC	913	965
AGCAGGGCTCGCCGGGAAATGTGGTTTCTCCAGCCG	843	952
AGAGGCTTCCTGAGGAACTGGTGTGGTCAGGGGAGC	740	1010
GTCCCCTGAATTTTCCTGTGGTTCTTATCACCAGGT	1180	1360
GCTGGGCCATCCTGCCACATGCACCGCATCTCTGGG	759	878
CAGAGCCAAACATGCGGAAGTGGTTACGTGTACTAG	795	1900
CCATTTCCCGCCTACCGACCTGCTGCACCGCACGGA	1430	3390
GGGCGGAAGGGGTTCGCACGCCAAGAACCGCCATGC	855	683
GCTAACGGAACCAGCACGCGGCCACCGCAGGAACCT	853	869
CCGGGAAACACGGGAGAGCGACCGAAACCGCAATCA	3650	4390
ACGGTGCGTTTCCCCAACTACACCGCACGTCACGGA	988	827
CCACCTCCTCCGGACGCCGCCCGCAACTGAGCATGC	1030	1230
GAGTGCCGTTTCCCCCGCTCACCGCGGGCTAGGGAG	942	1040
GAAACGTCACCCAGAGGAAACCCACAAGGGGCGTGG	875	836
AGTAGGATGGGAGGAAGTGGTTTGTAAGAGGAGGAC	769	1480
CAAGAGAAAGGAAGTGGAAGCTCTTGTGGTCTGGAA	733	1240
TACCTAGACCCTTTCCGCCCTTACCGCGGCCAGACA	1210	1410
TGGGTGCCGGATTCGGTGAGTGTGGTTCTCATGATG	654	895
GGCCTGTCACACACAGGAAGCGGTCACAGAAAAGCT	795	2140
TGAGTTTTGTTTCCGATTCACCACAGAAGATACTTT	2230	2560
AGTAGAGGAGGAAGTTAAATGTGGTTTTCTGGGTGG	857	1130
